Test results taken from PubChem BioAssay AID1159580 (chemical genetic matrix, 2015).
Values joined by “and” are separate entries in the source; they are usually repeats but may differ in a detail not shown here. Identical values can stand only once. Screen size: about 5,500 compounds; about 2,000 (36%) were called active. About 18% were inconclusive and are not listed. No stated cut-off is given here; in the data, active means normalized growth mostly below about 0.91 (no sharp cut-off); inconclusive means no clear call, values can overlap the other calls; inactive means mostly above about 0.92. The list shows a part of the results.

Test: chemical genetic growth profiling, strain panel (AID 1159580);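 further: tested at 20 µM; growth read once vehicle control cultures reached saturation at 30 °C; 1 = growth at the plate median or of vehicle wells; lower values mean less growth of the strain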
Conditions: S. cerevisiae deletion strains, growth OD

Measured: normalized growth

COc1ccc(C(=O)CC(=O)O)c2c1C=CC(C)(C)O2
inactive: locus YAL021C, strain ccr4, hits give low values 1 | locus YAL026C, strain drs2, hits give low values 1 | locus YAL030W, strain snc1, hits give low values 0.992 | locus YBL061C, strain skt5, hits give low values 0.999 | locus YBR009C, strain hhf1, hits give low values 1.01 | locus YBR021W, strain FUR4, hits give low values 0.986 | locus YBR023C, strain chs3, hits give low values 1.01 | locus YBR171W, strain sec66, hits give low values 0.986 | locus YBR229C, strain ROT2, hits give low values 0.983 | locus YBR231C, strain swc5, hits give low values 0.987 | locus YBR279W, strain paf1, hits give low values 1.01 | locus YCL011C, strain gbp2, hits give low values 1.01 | locus YCL016C, strain dcc1, hits give low values 1.02 | locus YCL029C, strain bik1, hits give low values 0.997 | locus YCL061C, strain MRC1, hits give low values 1 | locus YCL069W, strain vba3, hits give low values 1.01 | locus YCR088W, strain abp1, hits give low values 0.995 | locus YDL005C, strain med2, hits give low values 0.983 | locus YDL035C, strain GPR1, hits give low values 1.02 | locus YDL040C, strain nat1, hits give low values 1 | locus YDL074C, strain BRE1, hits give low values 1 | locus YDL101C, strain DUN1, hits give low values 1.01 | locus YDL185W, strain tfp1, hits give low values 0.988 | locus YDL192W, strain arf1, hits give low values 0.996 | locus YDR001C, strain nth1, hits give low values 0.995 | locus YDR069C, strain doa4, hits give low values 0.984 | locus YDR101C, strain arx1, hits give low values 0.995 | locus YDR137W, strain rgp1, hits give low values 1.03 | locus YDR150W, strain NUM1, hits give low values 0.999 | locus YDR159W, strain sac3, hits give low values 0.956 | locus YDR162C, strain NBP2, hits give low values 1.06 | locus YDR195W, strain ref2 0.962 | locus YDR297W, strain sur2, hits give low values 0.997 | locus YDR318W, strain mcm21, hits give low values 0.997 | locus YDR334W, strain swr1, hits give low values 0.997 | locus YDR335W, strain msn5, hits give low values 1.01 | locus YDR388W, hits give low values 1.01 | locus YDR392W, strain spt3, hits give low values 0.96 | locus YDR502C, strain sam2, hits give low values 1.02 | locus YEL003W, strain gim4, hits give low values 0.999 | locus YEL037C, strain rad23, hits give low values 0.999 | locus YEL061C, strain CIN8, hits give low values 0.998 | locus YER015W, strain faa2, hits give low values 1.01 | locus YER016W, strain bim1, hits give low values 0.99 | locus YER110C, hits give low values 0.977 | locus YER111C, strain swi4, hits give low values 1 | locus YER155C, strain BEM2 (second series), hits give low values 0.99 | locus YER155C, strain BEM2, hits give low values 0.983 | locus YER167W, strain BCK2, hits give low values 0.993 | locus YFR010W, strain ubp6, hits give low values 0.994 | locus YGL078C, strain dbp3, hits give low values 0.994 | locus YGL086W, strain mad1, hits give low values 0.99 | locus YGL167C, strain pmr1, hits give low values 0.994 | locus YGL173C, strain kem1, hits give low values 0.99 | locus YGL227W, strain vid30, hits give low values 0.981 | locus YGL240W, strain doc1, hits give low values 1.02 | locus YGL248W, strain PDE1, hits give low values 1 | locus YGL253W, strain hxk2, hits give low values 1 | locus YGR078C, strain PAC10, hits give low values 1.03 | locus YGR135W, strain pre9, hits give low values 0.992 | locus YGR252W, strain gcn5, hits give low values 0.979 | locus YHR013C, strain ard1, hits give low values 1.02 | locus YHR027C, strain rpn1, hits give low values 0.982 | locus YHR030C, strain SLT2, hits give low values 0.997 | locus YHR079C, strain IRE1 (second series), hits give low values 0.991 | locus YHR079C, strain IRE1, hits give low values 0.987 | locus YHR094C, strain hxt1, hits give low values 1 | locus YHR129C, strain ARP1, hits give low values 0.998 | locus YHR142W, strain chs7, hits give low values 1 | locus YHR200W, strain rpn10, hits give low values 0.987 | locus YIL066C, strain RNR3, hits give low values 1.02 | locus YIL073C, strain SPO22, hits give low values 1.04 | locus YIL125W, strain kgd1, hits give low values 1.01 | locus YIR030C, strain dcg1, hits give low values 0.993 | locus YJL092W, strain hpr5, hits give low values 1 | locus YJL095W, strain BCK1 (second series), hits give low values 0.99 | locus YJL095W, strain BCK1, hits give low values 1.05 and 1.08 | locus YJL115W, strain asf1, hits give low values 1 | locus YJL129C, strain trk1, hits give low values 1 | locus YJL134W, strain LCB3, hits give low values 0.995 | locus YJL154C, strain vps35, hits give low values 0.996 | locus YJL164C, strain tpk1, hits give low values 1.01 | locus YJL166W, strain qcr8, hits give low values 1 | locus YJL168C, strain set2, hits give low values 0.998 | locus YJL187C, strain SWE1 (second series), hits give low values 1.02 | locus YJL187C, strain SWE1, hits give low values 1.01 | locus YJR043C, strain POL32, hits give low values 1.04 | locus YJR066W, strain TOR1, hits give low values 0.949 | locus YJR075W, strain HOC1, hits give low values 1.02 | locus YKL009W, strain mrt4, hits give low values 1.03 | locus YKL068W, hits give low values 0.992 | locus YKL085W, strain MDH1 (second series), hits give low values 1 | locus YKL085W, strain MDH1, hits give low values 1 | locus YKL160W, strain elf1, hits give low values 1.01 | locus YKL190W, strain CNB1, hits give low values 0.994 | locus YKR001C, strain vps1, hits give low values 0.994 | locus YKR026C, strain gcn3, hits give low values 0.995 | locus YKR091W, strain srl3, hits give low values 0.997 | locus YLL001W, strain dnm1, hits give low values 1.01 | locus YLL026W, hits give low values 1 | locus YLL041C, strain sdh2, hits give low values 1.01 | locus YLR027C, strain aat2, hits give low values 1.01 | locus YLR039C, strain RIC1, hits give low values 1.08 | locus YLR058C, strain SHM2, hits give low values 0.996 | locus YLR102C, strain apc9, hits give low values 0.992 | locus YLR113W, strain HOG1, hits give low values 1.07 | locus YLR221C, strain rsa3, hits give low values 0.99 | locus YLR258W, strain gsy2, hits give low values 1 | locus YLR262C, strain YPT6 (second series), hits give low values 1.03 | locus YLR262C, strain YPT6, hits give low values 1.06 | locus YLR268W, strain sec22, hits give low values 1.01 | locus YLR320W, strain mms22, hits give low values 0.987 | locus YLR330W, strain CHS5, hits give low values 0.995 | locus YLR342W, strain FKS1 (second series), hits give low values 1 | locus YLR342W, strain FKS1, hits give low values 0.999 | locus YLR357W, strain rsc2, hits give low values 0.959 | locus YLR370C, strain arc18, hits give low values 1.03 | locus YLR371W, strain rom2, hits give low values 0.997 | locus YLR384C, strain iki3, hits give low values 0.99 | locus YLR418C, strain cdc73, hits give low values 0.998 | locus YML016C, strain PPZ1, hits give low values 0.99 | locus YML032C, strain rad52, hits give low values 1 | locus YML120C, strain ndi1, hits give low values 1.01 | locus YML124C, strain tub3, hits give low values 0.997 | locus YMR058W, strain fet3, hits give low values 1.01 | locus YMR078C, strain ctf18, hits give low values 0.977 | locus YMR125W, strain sto1, hits give low values 0.994 | locus YMR129W, hits give low values 1 | locus YMR205C, strain PFK2, hits give low values 1.01 | locus YMR223W, strain ubp8, hits give low values 1.01 | locus YMR231W, strain pep5, hits give low values 0.994 | locus YMR263W, strain SAP30, hits give low values 1.01 | locus YMR307W, strain GAS1, hits give low values 0.939 | locus YNL067W, strain RPL9B, hits give low values 1.04 | locus YNL071W, strain lat1, hits give low values 1.01 | locus YNL153C, strain GIM3, hits give low values 1.04 | locus YNL183C, strain NPR1, hits give low values 0.995 | locus YNL209W, strain ssb2, hits give low values 1.01 | locus YNL233W, strain BNI4, hits give low values 1.03 | locus YNL248C, strain rpa49, hits give low values 0.903 | locus YNL250W, strain rad50, hits give low values 0.981 | locus YNL271C, strain bni1, hits give low values 0.984 | locus YNL298W, strain CLA4, hits give low values 0.979 | locus YNL307C, strain MCK1, hits give low values 0.99 | locus YNL322C, strain KRE1 (second series), hits give low values 1.01 | locus YNL322C, strain KRE1, hits give low values 0.998 | locus YNR049C, strain mso1, hits give low values 1.02 | locus YNR052C, strain pop2, hits give low values 0.985 | locus YOL006C, strain TOP1, hits give low values 1.11 | locus YOL012C, strain htz1 0.738 | locus YOL147C, strain pex11, hits give low values 0.993 | locus YOR001W, strain rrp6, hits give low values 0.971 | locus YOR061W, strain CKA2, hits give low values 0.993 | locus YOR069W, strain VPS5, hits give low values 0.989 | locus YOR070C, strain gyp1, hits give low values 1 | locus YOR080W, strain dia2, hits give low values 0.994 | locus YOR083W, strain WHI5, hits give low values 1.01 | locus YOR106W, strain vam3, hits give low values 1.03 | locus YOR136W, strain idh2, hits give low values 0.985 | locus YOR144C, strain elg1, hits give low values 0.999 | locus YOR184W, strain ser1, hits give low values 1.03 | locus YOR231W, strain MKK1, hits give low values 0.994 | locus YOR265W, strain rbl2, hits give low values 1.02 | locus YOR270C, strain vph1, hits give low values 0.995 | locus YOR290C, strain snf2, hits give low values 0.997 | locus YOR316C, strain cot1, hits give low values 0.996 | locus YPL051W, strain arl3, hits give low values 1.01 | locus YPL078C, strain atp4, hits give low values 1.03 | locus YPL106C, strain sse1, hits give low values 0.987 | locus YPL240C, strain hsp82, hits give low values 0.999 | locus YPL241C, strain CIN2, hits give low values 0.996 | locus YPL256C, strain CLN2, hits give low values 0.997 | locus YPR119W, strain clb2, hits give low values 1 | locus YPR141C, strain kar3, hits give low values 0.991 | locus YPR163C, strain tif3, hits give low values 0.992 | locus YPR167C, strain met16, hits give low values 0.995 | strain wtn01, hits give low values 0.991
